Bioassay records as filed in PubChem.
NOD2 RIPK2 PPI: NOD2-RIPK2 binding disruptors in cells, primary screen, fluorescence, CHO cells, BLA complementation; CCF4 ratio; inhibition, % at 4.98 µM; 360,000 compounds, 0.38% hits; Receptor-interacting serine/threonine-protein kinase 2 (Homo sapiens), O43353; in the data active means inhibition above about 21%
TLR4 MyD88 comp: inhibitors of TLR4-MyD88 association in cells, primary screen, cell-based, HeLa CL3-4, BLA complementation, FRET ratio. Toll-like receptor 4 (Homo sapiens) + Myeloid differentiation primary response protein …. HeLa CL3-4 TLR4/MyD88 BLA complementation. inhibition, % at 8.4 µM. 200,000 compounds, 0.18% hits. AID 861, 2007; in the data active means inhibition above about 25%
TLR9-MyD88 block: inhibitors of TLR9-MyD88 association in cells, primary screen, cell-based, CHO, BLA complementation, fluorescence. Toll-like receptor 9 (Homo sapiens) + Myeloid differentiation primary response protein …. CCF4 FRET ratio. inhibition, % at 4.98 µM. 340,000 compounds, 0.21% hits;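 active means inhibition above the mean over all tested compounds plus 3 SD, cut at about 21% in these data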
IDE cell inh: human IDE inhibitors in live cells, primary screen, fluorescence polarization, HEK cells, FAbetaB substrate. FAbetaB cleavage. inhibition, % at 5.59 µM. 320,000 compounds, 0.41% hits;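 active means percent inhibition above the average of all tested compounds plus 3 SD, set per screening campaign, cut at about 16% in these data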;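 further: IDE supplied by intact live HEK cells; FP after avidin binding of uncleaved biotin substrate so inhibition keeps polarization high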
IDE act: human IDE activators in live cells, primary screen, fluorescence polarization, HEK cells, FAbeta-B substrate. Insulin-degrading enzyme (Homo sapiens), P14735. activation, % at 5.96 µM. 340,000 compounds, 0.073% hits. FAbeta-B cleavage; 0% vehicle, 100% cell-free pure enzyme wells;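 active means activation above the mean of all tested compounds plus 3 SD, set per screening campaign, cut at about 17% in these data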
NOD2 RIPK2 conf: NOD2-RIPK2 binding disruptors, retest, confirmation, fluorescence, CHO cells, BLA complementation, triplicate; CCF4 FRET; shares compounds with NOD2 RIPK2 PPI; inhibition, % at 4.98 µM; 1,200 compounds, 70% hits;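 active means mean inhibition across replicates above a set limit taken from the earlier primary screen, cut at about 21% in these data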
BLA counter: hits BLA reporter in NOD2-RIPK2 inhibitor counterscreen. shares compounds with NOD2 RIPK2 PPI. CHO BLA reporter, CCF4 FRET ratio. inhibition, % at 4.98 µM. 1,200 compounds, 57% hits. AID 624371;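 active means mean inhibition above the low-control mean inhibition plus three low-control SD, cut at about 11% in these data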
Each line names hits and unclear results; the compound was inactive in the other large screens (follow-up assays come after a bar, where shown). An excerpt weighted towards active compounds, which were near 0.86% of everything screened.

COc1ccc(CN2Cc3cnnn3-c3ccccc3C2C#N)cc1 (configuration not stated)	NOD2 RIPK2 PPI 45 (no result: TLR4 MyD88 comp, IDE cell inh) | NOD2 RIPK2 conf inactive | BLA counter inactive
N#CC1c2ccccc2-n2nncc2CN1Cc1cc(Cl)cc(Cl)c1 (configuration not stated)	NOD2 RIPK2 PPI 59 (no result: TLR4 MyD88 comp, IDE cell inh) | NOD2 RIPK2 conf 43 | BLA counter inactive
CC(=O)OCC12CC(OC(=O)CC(C)C)C(C)=CC1OC1C(O)C(OC(C)=O)C2(C)C12CO2 (configuration not stated)	NOD2 RIPK2 PPI 23 (no result: TLR4 MyD88 comp, IDE cell inh) | NOD2 RIPK2 conf 23 | BLA counter inactive
NC12CN3CN(CN(C3)C1)C2 (tested in a mixture with another compound)	none
Cc1cc(OCC(=O)N2CCC(C(=O)O)(c3ccccc3)CC2)c2c(C)cc(=O)oc2c1	none (no result: TLR4 MyD88 comp)
